# Structures can show the parent of a compound that is named as a salt. ± gives the standard deviation.
# Test system: Danio rerio Tg(wt1b:EGFP) embryo, pronephros
# Assay: glomerular separation, fold change vs DMSO control; higher = glomeruli further apart (abnormal)
# Conditions: 25 µM; exposure: 24-48 hpf
# Summary of the method: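 Each feature value is a fold change relative to the mean of same-day DMSO-treated embryos. Embryos of the Tg(wt1b:EGFP) zebrafish line, dechorionated, received 25 μM compound in 0.5% DMSO from 24 to 48 hpf at 28.5°C, in HEPES-buffered E3 with 0.003% PTU. Distances and angles were computed by a Fiji macro from 16 manually set reference points on maximum projections of dorsal pronephros images, and values beyond 2 SD of the feature mean were removed.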
row,Compound,glomerular separation
1,CC1(C)S[C@@H]2[C@H](NC(=O)[C@H](C(=O)O)c3ccsc3)C(=O)N2[C@H]1C(=O)O [Ticarcillin sodium],0.953 ± 0.36
2,COc1nc(C)nc(Cl)c1NC1=NCCN1 [Moxonidine],1.07 ± 0.47
3,Cc1nccn1CC1CCc2c(c3ccccc3n2C)C1=O (stereo not given) [Ondansetron Hydrochloride],1.05 ± 0.35
4,C[C@]12CC[C@@H]3c4ccc(O)cc4CC[C@H]3[C@@H]1CCC2=O [Estrone],0.922 ± 0.35
5,N=C(N)c1ccc(OCCCCCOc2ccc(C(=N)N)cc2)cc1 [Pentamidine isethionate],0.801 ± 0.21
6,Cc1cccc(C)c1NC(=O)C1CCCCN1C (stereo not given) [Mepivacaine hydrochloride],0.751 ± 0.32
7,CN1CCCN(C(c2ccccc2)c2ccc(Cl)cc2)CC1 (stereo not given) [Homochlorcyclizine dihydrochloride],1.08 ± 0.45
8,CO/N=C(\C(=O)N[C@@H]1C(=O)N2C(C(=O)OC(C)OC(C)=O)=C(COC(N)=O)CS[C@H]12)c1ccco1 (stereo not given in full) [Cefuroxime axetil],1.21 ± 0.5
9,Cn1cnc([N+](=O)[O-])c1Sc1ncnc2[nH]cnc12 [Azathioprine],1.2 ± 0.26
10,COC(=O)[C@H](c1ccccc1Cl)N1CCc2sccc2C1 [Clopidogrel],1.06 ± 0.52
11,O=C(c1ccc(F)cc1)C1CCN(CCn2c(=O)[nH]c3ccccc3c2=O)CC1 [Ketanserin tartrate hydrate],0.846 ± 0.25
12,CCN(CC)CCNC(=O)c1cc(Cl)c(N)cc1OC [Metoclopramide monohydrochloride],0.868 ± 0.25
13,C=CCOC(Cn1ccnc1)c1ccc(Cl)cc1Cl (stereo not given) [Enilconazole],0.575 ± 0.22
14,Cc1ncc([N+](=O)[O-])n1CCO [Metronidazole],1.1 ± 0.31
15,CC(C)NCC(O)COc1ccc(COCCOC(C)C)cc1 (stereo not given) [Bisoprolol fumarate],1.2 ± 0.41
16,NC(CO)C(=O)NNCc1ccc(O)c(O)c1O (stereo not given) [Benserazide hydrochloride],1.17 ± 0.44
17,CCN1CCC[C@H]1CNC(=O)c1c(OC)ccc(Br)c1OC [Remoxipride Hydrochloride],0.777 ± 0.38
18,COc1ccccc1Oc1c(NS(=O)(=O)c2ccc(C(C)(C)C)cc2)nc(-c2ncccn2)nc1OCCO [Bosentan],1.19 ± 0.5
19,CCCCC(CC)CN1CN(CC(CC)CCCC)CC(C)(N)C1 (stereo not given) [Hexetidine],1.05 ± 0.29
20,C#C[C@]1(O)CC[C@H]2[C@@H]3[C@H](C)CC4=C(CCC(=O)C4)[C@H]3CC[C@@]21C [Tibolone],0.915 ± 0.4

row,Compound,glomerular separation
1,CC(=O)[C@@]1(O)CC[C@H]2[C@@H]3C[C@H](C)C4=CC(=O)C=C[C@]4(C)[C@@]3(F)[C@@H](O)C[C@@]21C [Fluorometholone],1.11 ± 0.27
2,O=C(O)COCCN1CCN(C(c2ccccc2)c2ccc(Cl)cc2)CC1 (stereo not given) [Cetirizine dihydrochloride],0.855 ± 0.18
3,CN(C)c1ccc(O)c2c1C[C@H]1C[C@H]3[C@H](N(C)C)C(O)=C(C(N)=O)C(=O)[C@@]3(O)C(O)=C1C2=O [Minocycline hydrochloride],1.02 ± 0.2
4,CC(=O)OC(C)C[N+](C)(C)C (stereo not given) [Methacholine chloride],0.765 ± 0.28
5,CNCCC=C1c2ccccc2CCc2ccccc21 [Nortriptyline hydrochloride],1.04 ± 0.35
6,Cc1ccc2c(c1)c1c3n2CCNC3CCC1 (stereo not given) [Pirlindole mesylate],0.876 ± 0.33
7,CC(C)CC(=O)N[C@H](C(=O)N[C@H](C(=O)N[C@@H](CC(C)C)[C@@H](O)CC(=O)N[C@@H](C)C(=O)N[C@@H](CC(C)C)[C@@H](O)CC(=O)O)C(C)C)C(C)C [Pepstatin A],0.947 ± 0.11
8,CC(C)(C)C(=O)OCOC(=O)[C@@H]1N2C(=O)[C@@H](NC(=O)[C@H](N)c3ccccc3)[C@H]2SC1(C)C [Pivampicillin],1.14 ± 0.47
9,CCc1ccc(CCOc2ccc(CC3SC(=O)NC3=O)cc2)nc1 (stereo not given) [Pioglitazone],1.48 ± 0.83
10,CN(Cc1ccc(C(C)(C)C)cc1)Cc1cccc2ccccc12 [Butenafine Hydrochloride],0.932 ± 0.4
11,CC(C(=O)O)c1ccc(N2Cc3ccccc3C2=O)cc1 (stereo not given) [Indoprofen],2.27 ± 0.52
12,CN1CCC(=C2c3ccccc3CCc3cccnc32)CC1 [Azatadine maleate],1.11 ± 0.32
13,C=C1c2cccc(O)c2C(=O)C2=C(O)[C@]3(O)C(=O)C(C(N)=O)=C(O)[C@@H](N(C)C)[C@@H]3[C@@H](O)[C@H]12 [Methacycline hydrochloride],0.724 ± 0.4
14,COC(=O)C1=C(C)NC(C)=C(C(=O)OC(C)C)C1c1cccc2nonc12 (stereo not given) [Isradipine],4.38 ± 1.4
15,CNCCCC12CCC(c3ccccc31)c1ccccc12 [Maprotiline hydrochloride],1.28 ± 0.49
16,CC1(C)S[C@@H]2[C@H](NC(=O)[C@H](NC(=O)N3CCNC3=O)c3ccccc3)C(=O)N2[C@H]1C(=O)O [Azlocillin sodium salt],0.819 ± 0.3
17,NC(=O)NC1NC(=O)NC1=O (stereo not given) [Allantoin],0.881 ± 0.25
18,Cc1[nH]cnc1CN1CCc2c(c3ccccc3n2C)C1=O [Alosetron hydrochloride],0.809 ± 0.28
19,CN[C@@H]1[C@@H](O[C@H]2O[C@H](CO)[C@@H](N)[C@H](O)[C@H]2O)OC2C[C@@H](N)[C@@H](O[C@H]3[C@H](O)[C@@H](O)[C@H](N)C[C@@H]3N)OC2[C@@H]1O (stereo not given in full) [Apramycin],1.1 ± 0.44
20,CN1CCc2cccc3c2[C@H]1Cc1ccc(O)c(O)c1-3 [R(-) Apomorphine hydrochloride hemihydrate],0.765 ± 0.25

# From the supplement of paper PMC7366291
